Experimental data from PubChem BioAssay (Tox21).
Where “and” joins values, the source holds several entries; their conditions need not be identical. Equal entries are not always repeated. Records with an inconclusive call do not appear. A call without a number means that no potency is given here. Calls of active or inactive are those of the source. Calls follow the shape of the dose curve; as a rule, active = well fitted cell-killing curve with a large enough effect in the repeat runs; inconclusive = weak or mixed curves, or effect the other way; inactive = no such curve, though single readings can be large or run the other way.

Experiment: qHTS assay for identifying genotoxic compounds that show differential cytotoxicity against isogenic chicken DT40 cell lines with known DNA damage response pathways - wild type cell line (AID 743012); also: nearly all actives have a fitted effect of over 60% in size
Conditions: DT40 wild type chicken cells viability, CellTiter-Glo, 40 h; series mostly up to 68.4 µM
Source text: U.S. Tox21 Program National Center for Advancing Translational Sciences [NCATS] NIH Chemical Genomics Center [NCGC] U.S. Environmental Protection Agency [EPA] National Institutes of Environmental Health Sciences [NIEHS] National Toxicology Program [NTP] U.S. Food and Drug Administration [FDA] Tox21 Assay Overview: DNA repair pathways play a critical role in cellular homeostasis by repairing DNA damage induced by endogenous processes and xenobiotics. Isogenic chicken DT40 cell lines deficient in different DNA repair pathways can be used to identify genotoxic compounds and aid in characterizing the nature of the DNA damage induced. Two DNA repair-deficient cell lines with disrupted genes, Rad54/Ku70 or Rev3, were used to screen the Tox21 10K compound library. Possible genotoxicity was based on the presence of a significant increase in cytotoxicity in one or more of the DNA repair-deficient cell lines compared to that observed in the parental DNA repair-proficient cell line. CellTiter Glo viability assay (Promega, Madison, WI) was used to measure cell viability in these cells after compound treatment. This assay includes the data from the wild type cell line.
Tox21 Assay Protocol Summary: 300 DT40 wild type cells in 5 uL/well were dispensed into white, solid-bottom 1536-well plates using a Multidrop Combi (ThermoFisher Scientific, Waltham, MA) dispenser. After the assay plates were incubated at 37 C/5% CO2 for approximately 0.5 hour, 23 nL of compounds dissolved in DMSO, positive controls or DMSO only was transferred into the assay plate by a pintool work station (Kalypsys, San Diego, CA). The assay plates were incubated at 37 C/5% CO2 for 40 hours. After 5 uL per well of CellTiter-Glo reagent was added into each well of the assay plates, the plates were incubated for 30 min at room temperature and the luminescence intensity of the plates was measured using a ViewLux (PerkinElmer, Shelton, CT) plate reader.
Potency is read from the fitted curve at half-maximal effect.

| SMILES | Potency |
| --- | --- |
| Nc1nc(N)c(N)c(N)n1 | inactive |
| C=CCBr | inactive |
| CC(C)=CCN1CC[C@@]2(C)c3cc(O)ccc3C[C@@H]1[C@@H]2C | 19 µM (active) |
| Clc1ccc(C(Cl)(Cl)Cl)cc1Cl | inactive |
| O=C1C(Cl)=C(Cl)C(=O)C(Cl)=C1Cl | 13.6 µM (active) and 9.69 µM (active) |
| CCCN | inactive |
| O=S(=O)(O)F | inactive |
| CCC[CH2][Sn]([CH2]CCC)([CH2]CCC)[O][Sn]([CH2]CCC)([CH2]CCC)[CH2]CCC | 0.336 µM (active) |
| CC(C)=CC1C(C(=O)OC(C#N)c2cccc(Oc3ccccc3)c2)C1(C)C (stereo not given) | inactive |
| CC(C)c1c(CN(C)C(C)Cc2ccccc2)n(C)n(-c2ccccc2)c1=O (stereo not given) | 6.39 µM (active) |
| Oc1cccc(Cl)c1Cl | inactive |
| CCOP(=O)(OCC)Oc1cc(C)nc(C(C)C)n1 | inactive |
| O=Cc1ccccc1 | inactive |
| CC(C)NCC(O)c1ccccc1Cl (stereo not given) | inactive |
| CCC(C)Br (stereo not given) | inactive |
| CC(C)[C@@H](Nc1ccc(C(F)(F)F)cc1Cl)C(=O)OC(C#N)c1cccc(Oc2ccccc2)c1 (stereo not given in full) | inactive |
| C[N+]1(C)[C@@H]2CC[C@H]1CC(OC(=O)C(CO)c1ccccc1)C2 (stereo not given in full) | inactive |
| CCc1cccc(C)c1N(C(=O)CCl)[C@@H](C)COC | 13.7 µM (active) |
| O=c1[nH]c(Cl)c(Cl)cc1Cl | inactive |
| Clc1ccc(C2(Cn3cncn3)OCCO2)c(Cl)c1 | 61.1 µM (active) |

| SMILES | Potency |
| --- | --- |
| [O]=[Cr](=[O])([OH])[O][Cr](=[O])(=[O])[OH] | 21.1 µM (active) [middle of 4 runs] |
| CNC(=O)/C=C(\C)OP(=O)(OC)OC | inactive |
| N#CSCc1ccccc1 | inactive |
| Fc1ccc(C(OCCN2CCN(CCCc3ccccc3)CC2)c2ccc(F)cc2)cc1 | 2.11 µM (active) |
| O=c1c2ccccc2c(=O)c2c1cc(Cl)c1[nH]c3c([nH]c12)c(Cl)cc1c(=O)c2ccccc2c(=O)c13 | inactive |
| C1=CCC=C1 | inactive |
| CCOP(=S)(OCC)Oc1cc(C)nc(N(CC)CC)n1 | 27.3 µM (active) |
| CCOP(=S)(NC(C)C)Oc1ccccc1C(=O)OC(C)C (stereo not given) | 15.4 µM (active) |
| Brc1cccc(-c2ccccc2)c1 | inactive |
| CCCCn1cc[n+](C)c1.[Cl][Fe-]([Cl])([Cl])[Cl] | inactive |
| C=Cc1cccc(CCl)c1 | inactive |
| OCC(Br)CBr (stereo not given) | inactive |
| CC[C@]1(O)CC[C@H]2[C@@H]3CCC4=CCCC[C@@H]4[C@H]3CC[C@@]21C | 8.41 µM (active) |
| CCCCn1cc[n+](C)c1 (tested in a mixture with another compound) | inactive |
| CCC1COC(Cn2cncn2)(c2ccc(Cl)cc2Cl)O1 (stereo not given) | 15.4 µM (active) |
| O=C1C2(Cl)C3(Cl)C4(Cl)C(Cl)(Cl)C5(Cl)C3(Cl)C1(Cl)C5(Cl)C24Cl (stereo not given) | 30.1 µM (active) and 29.3 µM (active) |
| CC1=C2C[C@H]3[C@@H](CC=C4C[C@@H](O)CC[C@@]43C)[C@@H]2CC[C@]12O[C@@H]1C[C@H](C)CN[C@H]1[C@H]2C | 29.8 µM (active) |
| [C-]1=CC=CC1.[Cl][Zr+2][Cl].c1cc[cH-]c1 | inactive |
| CC(C)C(Nc1ccc(C(F)(F)F)cc1Cl)C(=O)OC(C#N)c1cccc(Oc2ccccc2)c1 (stereo not given) | inactive |
| CCN1CCC2(CC1)COc1cc3c(cc12)N(C(=O)c1ccc(-c2ccc(-c4nnc(C)o4)cc2C)cc1)CC3 | 1.26 µM (active) |
